Source: PubChem
BLM helicase inh – inhibitors of human Bloom syndrome helicase BLM. recombinant BLM DNA unwinding, fluorescence dequenching. P54132. Potency, µM (top dose mostly 56.1 µM), inactives show at the top dose activity change, negative = inhibition, most hits filed as inhibitors. 0.2% of 350,000 active;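 also: plate controls were vehicle for no effect and no enzyme for full effect; nearly all actives have a fitted effect of over 35% in size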
L3MBTL1 block – inhibitors of human L3MBTL1. AlphaScreen L3MBTL1–H3K9me1 peptide binding. Potency, µM (top dose mostly 57.1 µM), for inactives: top-dose activity, negative = inhibition, actives largely listed as inhibitors. 0.66% of 230,000 active. AID 485360; also: nearly all actives have a fitted effect of over 60% in size
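Read-out is AlphaScreen signal from streptavidin donor and nickel chelate acceptor beads (10 ug/mL final each) bridging L3MBTL1 (50 nM) and biotinylated K9-monomethylated H3(1-15) peptide (75 nM), after 30 min compound exposure at room temperature.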
RECQ1 helicase – inhibitors of human RECQ1 DNA helicase; P46063; RECQ1 DNA unwinding, red fluorescence kinetic read; Potency, µM (series often up to 57.3 µM), for the others: top-dose activity, negative = inhibition, most hits filed as inhibitors; 0.54% of 240,000 active; AID 2549;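 also: plate controls were vehicle for no effect and no enzyme for full effect; nearly all actives have a fitted effect of over 30% in size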
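50 nM RECQ1T1 preincubated 15 min with compound in Tris pH 8.0 buffer with MgCl2, DTT, Tween-20 and 2.5 ug/ml poly(dI-dC); started with 200 nM TAMRA/BHQ-2 forked duplex and 2 mM ATP. Unwinding read as fluorescence (525/598 nm), two reads 2 h apart.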
APE1 inh – inhibitors of human APE1 endonuclease; P27695; recombinant APE1, TAMRA/BHQ-2 abasic DNA cleavage fluorescence; Potency, µM (highest dose often 65.8 µM), without a hit: at the top dose activity change, negative = inhibition, usual class: inhibitors; 0.35% of 350,000 active; AID 2517;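 also: plate controls were vehicle for no effect and reference inhibitor for full effect; nearly all actives have a fitted effect of over 55% in size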
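Measures dequenching upon AP-site incision of a 5'-TAMRA/3'-BHQ-2 THF-containing duplex, 50 nM; human APE1 0.75 nM after 15 min room-temperature exposure to compound; kinetic three-point read at one-minute spacing.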
WRN helicase inh – WRN helicase (human) inhibition. Q14191. WRN helicase unwinding, fluorescent forked duplex, kinetic. Potency, µM (doses to about 114 µM), inactives show at the top dose activity change, negative = inhibition, actives largely listed as inhibitors. 0.46% of 360,000 active; also: nearly all actives have a fitted effect of over 55% in size
Target sequence (Q14191 whole entry, looked up): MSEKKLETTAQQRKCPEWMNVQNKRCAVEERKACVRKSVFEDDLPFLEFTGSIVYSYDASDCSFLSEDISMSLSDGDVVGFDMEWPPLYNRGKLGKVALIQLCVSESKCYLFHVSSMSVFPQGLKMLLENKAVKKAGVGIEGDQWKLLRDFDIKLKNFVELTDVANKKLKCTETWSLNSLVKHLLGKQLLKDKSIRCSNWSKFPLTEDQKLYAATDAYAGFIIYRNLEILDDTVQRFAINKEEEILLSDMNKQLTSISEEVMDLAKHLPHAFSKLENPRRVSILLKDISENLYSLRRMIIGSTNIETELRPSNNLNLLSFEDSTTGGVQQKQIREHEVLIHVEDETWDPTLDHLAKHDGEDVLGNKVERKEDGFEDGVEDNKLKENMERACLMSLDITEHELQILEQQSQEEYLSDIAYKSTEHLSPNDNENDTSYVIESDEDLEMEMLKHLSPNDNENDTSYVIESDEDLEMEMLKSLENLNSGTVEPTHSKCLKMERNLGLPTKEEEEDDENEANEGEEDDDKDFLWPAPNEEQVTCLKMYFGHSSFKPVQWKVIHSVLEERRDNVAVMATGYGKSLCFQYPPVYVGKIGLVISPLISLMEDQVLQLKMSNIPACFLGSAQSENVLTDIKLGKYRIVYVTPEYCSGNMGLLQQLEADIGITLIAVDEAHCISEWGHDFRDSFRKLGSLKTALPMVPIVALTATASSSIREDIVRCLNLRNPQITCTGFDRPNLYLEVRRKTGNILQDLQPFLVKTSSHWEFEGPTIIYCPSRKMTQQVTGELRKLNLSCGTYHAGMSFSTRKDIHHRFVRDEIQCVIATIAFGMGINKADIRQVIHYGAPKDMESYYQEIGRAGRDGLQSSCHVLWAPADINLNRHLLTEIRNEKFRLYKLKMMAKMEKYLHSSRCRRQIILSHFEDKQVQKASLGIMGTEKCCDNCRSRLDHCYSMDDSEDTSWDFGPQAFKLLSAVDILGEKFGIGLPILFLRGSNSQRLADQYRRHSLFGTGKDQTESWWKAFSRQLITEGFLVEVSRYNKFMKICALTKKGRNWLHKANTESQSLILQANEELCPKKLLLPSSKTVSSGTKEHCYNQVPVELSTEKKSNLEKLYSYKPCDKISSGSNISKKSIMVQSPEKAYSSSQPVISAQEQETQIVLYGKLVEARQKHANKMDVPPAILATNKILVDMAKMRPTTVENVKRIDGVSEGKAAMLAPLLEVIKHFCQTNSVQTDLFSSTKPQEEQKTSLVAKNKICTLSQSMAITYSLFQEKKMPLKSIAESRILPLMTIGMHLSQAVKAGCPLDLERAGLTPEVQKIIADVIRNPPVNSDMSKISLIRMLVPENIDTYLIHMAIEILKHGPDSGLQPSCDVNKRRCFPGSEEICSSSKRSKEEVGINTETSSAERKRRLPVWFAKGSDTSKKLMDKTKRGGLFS
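WRN at 20 nM final preincubated with compound 15 min at room temperature; reaction started with 100 nM fluorophore/quencher forked duplex oligonucleotide and 2 mM ATP final. Unwinding followed kinetically by red fluorescence (ex 525, em 598 nm).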
Starred values were filed as active, the others as inactive; i = inactive; ? = inconclusive; / = no result shown; ! = not confirmed by another sample; [ ] = dose if it differs, or a comment. Only some compounds are listed: those with a hit (about 0.92% of all), similar ones and a draw of the others. Calls follow the shape of the dose curve; as a rule, active = well fitted curve in the direction sought with a large enough effect; inconclusive = small, poorly fitted or top-dose-only effect, or another doubt; inactive = no such curve, though single readings can be large; an effect the other way counts as inactive or inconclusive. Unless noted, % is scaled to controls: 0 for no effect and ±100 for the full control effect; potency is read from the fitted curve at half-maximal effect.

SMILES | BLM helicase inh | L3MBTL1 block | RECQ1 helicase | APE1 inh | WRN helicase inh
O=C(c1ccc2c(c1)C(=O)N(CCCO)C2=O)c1ccc2c(c1)C(=O)N(CCCO)C2=O | -1% | / | -1% | 6% | -18%
N#Cc1cccc(-c2csc(N3CCC(C(N)=O)CC3)n2)c1 | / | / | / | -10% | /
COc1cc(-c2cc(=O)c3c(O)c(OC)c(OC)c(O)c3o2)ccc1O | -9% | ? | 13µM* | ? | ?
O=C(Nc1cc(Sc2ccccn2)cc([N+](=O)[O-])c1)c1ccc([N+](=O)[O-])cc1 | -13% | -6% | -12% | -8% | 32µM*
O=C(/C=C/c1ccc(O)c(O)c1)OC(Cc1ccc(O)c(O)c1)C(=O)O (stereo unspecified) | -2% | / | 13µM*! | 1.3µM*! | -17%[11.6 µM]
CC(OC(=O)/C(C#N)=C/c1ccc(N(C)C)cc1)C(=O)N(C)c1ccccc1 (stereo unspecified) | / | 20% | / | 24µM* | 56µM*
C/C1=C\[C@@H](O)C(C(C)C)C(OC(=O)c2ccc(O)cc2)C/C(C)=C/CC1 (stereo partly specified) | -11% | / | -23% | ? | /
C=CCN1C(=O)/C(=C\c2ccc(OC(=O)c3ccco3)c(OC)c2)SC1=S | -13% | / | -9% | 3% | -4%
CC1C/C(=C/c2ccco2)C(=O)/C(=C/c2ccco2)C1 (stereo unspecified) | -20% | 3.2µM* | 6% | 4% | /
COc1ccc(NC(=O)Cn2c(=O)n(Cc3ccco3)c(=O)c3cc(OC)c(OC)cc32)cc1 | -13% | / | / | / | /
N#Cc1cccc(N=c2ssnc2Cl)c1 | -3% | 2% | -6% | 1% | 25µM*
Nn1c(SCc2c(F)cccc2F)nnc1-c1ccccn1 | -4% | 20µM* | -1% | -2% | -1%
CCOC(=O)N1CCN(C(=O)CCC(=O)c2ccc(OCC)cc2)CC1 | -1% | / | / | 9% | 7%
O=C(N/N=C/c1cc(Br)cc(Br)c1O)c1ccncc1 | -8% | 25µM* | i | 1% | -11%
O[C@@H]1COC2[C@@H](O)CO[C@@H]21 (stereo partly specified) | 1% | / | -7% | -1% | /
COc1ccc(-c2cnnc(N/N=C/c3ccc(O)cc3)n2)cc1 | -4% | 0% | -2% | 1% | -2%[57.1 µM]
O=C(O)c1ccccc1Cc1ccccc1 | 1% | / | -1% | -3% | /
CCOC(=O)c1c(NC(=O)CSc2cn(CCNC(=O)c3ccccc3F)c3ccccc23)sc2c1CCC2 | -4% | / | / | / | /
C=CC1=C(C)C2=CC3=NC(=C(CC(=O)[O-])C4=NC(=C(C)C4=C([O-])[O-])C=c4[n-]c(c(C)c4CC)=CC1=N2)C(CCC(=O)[O-])C3C.[Cu+2].[Na+].[Na+].[Na+] (stereo unspecified) | / | / | / | 0.4µM* | /
CCOC(=O)C1=C(O)c2ccccc2C(=O)/C1=C\c1ccc(C)cc1 | -16% | -16% | i | -4% | 45µM*
CCOCCCNC1=C(Cl)C(=O)c2ccccc2C1=O | -20% | ? | -9% | -7% | -2%[11.6 µM]
CCOC(=O)c1sc2nc(CC(=O)OC)nc(NCc3ccco3)c2c1C | -16% | -13% | -28% | -10% | -23%
CCN(CC)C(=O)CSc1nc2ccc(NC(=O)CSc3nnc(N)s3)cc2s1 | -20% | ? | ? | ? | -19%[57.1 µM]
c1ccc(Cn2c(SCc3nc4ccccc4s3)nnc2-c2ccco2)cc1 | -16% | 2%[11.4 µM] | -13% | -5% | 35µM*
CC1CCCN(C(C(=O)NC2CCCCC2)c2cc3c(cc2[N+](=O)[O-])OCO3)C1 (stereo unspecified) | -30% | 11µM* | -6% | 7% | -15%
SMILES | BLM helicase inh | L3MBTL1 block | RECQ1 helicase | APE1 inh | WRN helicase inh
CCCCCn1c(N)c(-c2nc3ccccc3o2)c2c([N+](=O)[O-])nn(C)c(=O)c21 | 16µM* | -18% | -1% | 7% | -31%
Cc1cccc(C(=O)NCC(c2cccs2)S(=O)(=O)c2cccs2)c1 (stereo unspecified) | 0% | / | / | / | /
O=C(/C=C/c1ccc(Br)o1)NC(c1ccccc1)c1ccccc1 | -3% | -10% | -10% | 7% | -12%
Cc1cc(C)cc(N=Cc2ccc([N+](=O)[O-])s2)c1 | -4% | 8.9µM* | 0% | 9% | -2%[11.6 µM]
COc1cccc(-c2nnc3sc(-c4ccccc4)nn23)c1 | 0% | -4% | -5% | -1% | 3%
CCOc1ccc(/C=C/C2=Cc3c(sc(NC(=O)CSc4n[nH]c(N)n4)c3C#N)C(C)(C)C2)cc1 | -18% | -9% | ? | 3% | 45µM*
CN(C)S(=O)(=O)c1cccc2c1C(=O)c1ccccc1C2=O | -2% | -11% | 7% | -5% | -15%
CC1CCC2C(C)C3C(CC4[C@@H]5CC=C6C[C@@H](O)CC[C@]6(C)C5CC[C@]34C)N2C1 (stereo partly specified) | -28% | / | ? | -10% | /
COc1ccccc1-c1no[n+]([O-])c1C#N | / | / | / | -2% | /
O=C(/C=C/c1ccccc1)Nc1cccc(S(=O)(=O)Nc2ccccc2F)c1 | -5% | -6% | -3% | -3% | 40µM*
Oc1ccc(CN2CCCc3ccccc32)c2cccnc12 | -5% | 28µM* | 2% | -4% | -21%
O=C(/C=C\c1ccc(O)c(O)c1)O[C@@H](Cc1ccc(O)c(O)c1)C(=O)O | -1% | / | -16% | 2.5µM* | /
O=C(/C(=N/N=C/c1ccc(O)c(O)c1O)c1ccccc1)c1ccccc1 | ? | 20µM* | 3% | 5% | -31%
COc1ccc2oc(C(=O)Nc3nc(-c4ccccn4)cs3)c(C)c2c1 | / | 25µM* | / | 7% | -19%
O=C(N/N=C/C=C\c1ccco1)c1ccccn1 | ? | 28µM* | ? | ? | 35µM*
O=C(N/N=C/c1cc(Cl)cc(Cl)c1O)c1ccncc1 | -1% | 28µM* | -1% | 4% | 0%
COc1ccc(OC2C=CC(c3ccccc3)OC2CO)cc1 (stereo unspecified) | -1%[12.4 µM] | / | 11%[11.5 µM] | ? | /
O=C(CN1C(=O)/C(=C/c2cccc(Br)c2)SC1=S)NCCCN1CCOCC1 | -3% | / | / | -1% | 79µM*
O=C(O)/C=C/C(=O)Nc1ccc(Oc2ccc(NC(=O)/C=C/C(=O)O)cc2)cc1 | -24% | 25µM* | i | ? | /
Nc1nc(=S)c2[nH]c(=S)[nH]c2[nH]1 | / | / | / | / | 3%
O=C1C=CC(=O)N1c1ccc2c(c1)C(NC(=O)C(F)(F)F)c1ccccc1-2 (stereo unspecified) | / | / | / | / | 56µM*
COc1ccc(-c2nc3c(c4c2C[C@H](c2ccccc2)OC4)CN(S(=O)(=O)c2ccc(C#N)cc2)CC3)c(C)c1 | -5%[12.4 µM] | / | -6%[11.5 µM] | 5%[12.4 µM] | /
COc1ccc(N2CCN(C(=O)c3c(C)oc4ncnc(N5CCCCC5)c34)CC2)cc1 | -2% | / | / | / | /
O=[N+]([O-])c1ccc(S(=O)Cc2ccccc2)c([N+](=O)[O-])c1 (stereo unspecified) | / | / | / | / | 10µM*
